NTR1 ag: activates human neurotensin receptor 1 | NTR1-U2OS beta-arrestin-GFP spot imaging, agonist mode | hit rate 0.17% among 330,000 | activation, % at 20 µM | AID 493036;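 active means activation at or above 40% of the spot to cytoplasm intensity ratio, with at least 20 cells analyzed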;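 further: 0% = DMSO without peptide and 100% = 100 nM NTR1 peptide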
ABHD5-PLIN5 inh: inhibitors of human ABHD5-perilipin-5 interaction; hit rate 0.78% among 360,000; inhibition, % at 4 µM; Split G. princeps luciferase complementation, luminescence, 4 h; AID 602281;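 active means inhibition above the mean inhibition across every tested compound plus 3 SD, cut at about 22% in these data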;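 further: 0% = DMSO only wells and the 100% control is not disclosed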
B2AR ag: human beta-2 adrenergic receptor agonism by FAP | Am2.2-beta2AR cells, FAP receptor internalization, flow cytometry | response, % (no concentration beside the values) | hit rate 0.43% among 340,000 | AID 504454;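 active means response above a set limit, near 3 SD of response in nonfluorescent compounds, cut at about 42% in these data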
Target sequence (P07550 whole entry, looked up): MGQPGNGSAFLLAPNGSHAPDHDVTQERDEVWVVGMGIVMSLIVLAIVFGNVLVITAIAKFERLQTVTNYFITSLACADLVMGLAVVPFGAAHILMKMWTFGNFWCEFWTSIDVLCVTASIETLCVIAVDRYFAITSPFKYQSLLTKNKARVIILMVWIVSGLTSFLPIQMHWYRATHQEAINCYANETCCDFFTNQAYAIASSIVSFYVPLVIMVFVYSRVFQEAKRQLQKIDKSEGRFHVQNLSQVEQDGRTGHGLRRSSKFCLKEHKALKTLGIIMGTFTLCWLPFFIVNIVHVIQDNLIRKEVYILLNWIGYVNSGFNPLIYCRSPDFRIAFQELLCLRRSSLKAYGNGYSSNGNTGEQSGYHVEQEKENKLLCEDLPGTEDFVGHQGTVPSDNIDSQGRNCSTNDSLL
Granule exo inh: blocks lytic granule exocytosis. TALL-104 LAMP-1 surface exposure, flow cytometry; cells stimulated with thapsigargin and PMA. inhibition, % at 10 µM. hit rate 0.66% among 360,000. AID 651702;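 active means inhibition above about 55%, limit read from the data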
m5-HT2A agonist: activates the mouse 5-HT2A serotonin receptor. CHO-K1 mHTR2A beta-arrestin complementation, luminescence; percent of 30 µM serotonin response. activation, % at 7.6 µM. hit rate 0.66% among 360,000. AID 624169;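 active means activation above a run cutoff, the mean activation of all tested compounds plus 3 SD, cut at about 14% in these data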;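 further: 0% = plate median of compound wells and 100% = 30 µM serotonin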
An asterisk follows results filed as active; i = inactive; nt = no result shown. Shown are actives, neighbours in structure and some others; about 2.3% of the full set was active somewhere.

SMILES	NTR1 ag	ABHD5-PLIN5 inh	B2AR ag	Granule exo inh	m5-HT2A agonist
O=C(Nc1ccccc1C(F)(F)F)c1ncn[nH]1	0	-3	8	0	-1
CC1CCN(c2nnc(-c3cccs3)c3ccccc23)CC1	1	-5	-1	-2	-2
Cc1[nH]c2ccccc2c1/C=N/Nc1nc2ccccc2[nH]1	11	14	23	72*	-7
NC(=S)N=Nc1c(O)n(CCCl)c2ccc(Cl)cc12	8	3	-2	57*	0
O=C(O)Cc1ccc2c(c1)Cc1cccnc1O2	nt	1	nt	2	2
Cc1ccc(S(=O)c2ccc([N+](=O)[O-])c3nonc23)cc1 (stereo not drawn)	nt	13	nt	101*	3
CC(/C=C/c1cccc([N+](=O)[O-])c1)=N\NC(=O)c1ccncc1	-2	16	-4	3	-4
O=C(NCc1ccccc1)C(c1c(F)cccc1Cl)N(C(=O)c1csnn1)C1CC1 (stereo not drawn)	-1	-2	3	-2	9
CC(C)c1cc(C(=O)OCC(=O)N2CCN(C(=O)c3ccco3)CC2)c(O)c(C(C)C)c1	2	-6	-5	-7	-1
C(#Cc1ccccc1)C[N+]1(CC#Cc2ccccc2)CCCC1	2	1	5	1	-3
Cc1ccc(NC(=O)CC2SC3=NCCN3C2=O)cc1 (stereo not drawn)	-2	23*	-3	2	-3
COC(=O)C1=C(C)N(Cc2ccccc2)C(=NCc2ccc(OC)cc2)N[C@H]1c1cccc(F)c1	9	8	35	-1	-3
CCN(CC)C(=O)Cn1cc(C(=O)C(=O)N2CC=C(c3ccccc3)CC2)c2ccccc21	1	1	-12	-1	-2
CC(=O)Nc1ccc(S(=O)(=O)N(C)CC(=O)OCCOc2cccc(C)c2)cc1	1	0	15	0	-7
CCC(NC(=O)C(C)NC)C(=O)N1CCCC1C(=O)NC1CCCc2ccccc21 (stereo not drawn)	2	0	0	-10	1
Cc1cc(/C=C\c2ccc3cc(N(C)C)ccc3[n+]2C)c(C)n1-c1ccccc1	-2	26*	nt	8	-7
CN(C(=O)c1cccc(NC(=O)Cc2cccc(NC(=O)C3CCN(C(=O)C4CCCC4)CC3)c2)c1)C1CC1	nt	-3	-3	-2	-7
CCN(CC)c1nc(Nc2ccc([N+](=O)[O-])cc2)nc(N(CC)CC)n1	2	-4	26	107*	4
CCOc1cc(/C=C(/C#N)C(=O)Nc2ccc(O)cc2)cc(Br)c1O	1	5	52*	6	-5
CNC[C@@H](CC1CCCCC1)NC[C@H](CC(C)C)NCCc1cccc(C(F)(F)F)c1	10	17	43*	0	4
O=C(NC1(C(=O)O)CCCC1)c1ccccc1	nt	-1	-13	-8	0
CCOC(=O)c1cc(-c2ccc(/C=N\n3cnnc3)o2)ccc1Cl	3	2	11	-2	-12
CCOc1ccccc1/C=C/C(=O)N1CCN(C(=O)c2ccco2)CC1	0	10	84*	-1	1
O=C(C[C@H]1C[C@H](C(=O)N2CCCCC2)[C@@]2(CCc3ccccc3)c3[nH]c4ccc(Cl)cc4c3CCN2C1=O)NCc1ccco1	0	6	10	-7	-1
CC1=C(SCc2ccccc2)C(=O)c2ccccc2C1=O	nt	-10	5	1	-4
SMILES	NTR1 ag	ABHD5-PLIN5 inh	B2AR ag	Granule exo inh	m5-HT2A agonist
CCNC(=O)C1(C)CCCN1C(=O)c1ccc2c(c1)OCO2 (stereo not drawn)	nt	-1	nt	-2	3
CCCCNc1c(-c2cccc(-c3ccc(OC)cc3)c2)nc2ccc(C)cn12	36	-12	49*	22	12
COc1ccc(Cl)cc1N(CC(=O)NCCSc1ccccn1)S(=O)(=O)c1ccccc1	0	-3	0	69*	-4
O=C(NCc1ccco1)c1ccc(-c2ccc3nccn3c2)cc1	nt	22*	nt	3	4
O=C(Nc1ccc(F)cc1)c1ccc(Br)c(S(=O)(=O)N2CCOCC2)c1	1	-1	11	0	3
Cc1ccc(-n2c(Cl)c(Cl)nc(Cl)c2=O)cc1	nt	85*	50*	28	5
O=C(O)Cn1c2ccccc2c2ccccc21	0	5	-7	-1	-2
COCc1nnc(NC(=O)c2cccc(NC(=O)C(C)C)c2)s1	-1	-6	5	5	2
CCSc1nc2ccccc2n1C(=O)/C=C/c1ccc(OC)c(OC)c1	32	20	42*	2	2
O=C(c1ccccc1)N1CCN(C(=O)c2nn3c(C(F)(F)F)cc(-c4ccco4)nc3c2Br)CC1	1	22*	-5	-10	5
COCCn1c(=O)[nH]c2cc(C(=O)N3CCN(c4ccccc4OC)CC3)ccc2c1=O	-1	-4	12	-2	9
C/C(=N\Nc1ncc(Cl)cc1Cl)c1ccccn1	nt	-1	-267	98*	-7
O=C1N[C@@H](Cc2ccccc2)COC(=O)[C@H](Cc2ccc(F)cc2)CC/C=C/C[C@@H]1CC(=O)N(CCO)Cc1ccccc1	15	1	0	58*	-7
CC(=O)Oc1cccc(/C=C2\Sc3ccccc3C2=O)c1	13	22*	7	-9	1
O=C(Nc1c(C(=O)N2CCOCC2)cnn1-c1ccccc1)c1ccc(F)cc1	-1	7	1	-1	15*
O=C(Nc1ccc(-c2cn3c(n2)SCC3)cc1)c1ccco1	-1	-7	12	-2	-4
CCOC(=O)c1nnc(-c2ccc(C)cc2)nc1Sc1cccc(Cl)c1	9	2	0	2	4
CCC(=O)OCCNc1cc(SCCC(=O)OC)c2nonc2c1[N+](=O)[O-]	5	-14	77*	2	4
COc1ccc(C(C[N+](=O)[O-])c2c(-c3ccccc3)cc3ccccn23)c(OC)c1 (stereo not drawn)	37	41*	30	2	-1
O=C1c2ccccc2-c2onc3ccc(Oc4ccccc4)c1c23	-1	7	-111	85*	1
Oc1ccc(Nc2nc3ccccc3nc2Nc2ccc(O)cc2)cc1	-1	57*	1	0	-1
CC1CCCN(S(=O)(=O)CCNC(=O)c2ccccc2)C1 (stereo not drawn)	0	-8	-2	0	-2
COc1ccc(C2=NN(C(=O)COc3ncnc4ccccc34)C(c3ccco3)C2)cc1 (stereo not drawn)	3	6	6	-2	2
O=C(NCCN1CCC(n2c(=O)[nH]c3ccccc32)CC1)c1cccc(Cl)c1	nt	9	nt	-1	-3
Fc1cccc(Cc2c(-c3ccccc3)nc3c4ccccc4ccn23)c1	nt	-1	nt	-4	-8
Cc1ccccc1Cn1cc(NC(=O)CCCn2nc([N+](=O)[O-])cc2C)cn1	0	-1	-4	3	4
CC(=O)N(C(C)=O)S(=O)(=O)c1ccc(N=NN2CCCCC2)cc1	1	0	-2	-2	1
C=CCC[C@H](Cc1ccc(F)cc1)C(=O)OC[C@H](Cc1c[nH]c2ccccc12)NC(=O)[C@H](CC=C)CC(=O)N(CCO)Cc1ccccc1	14	-13	9	59*	1

Screens (PubChem BioAssay)
